Bioassay records (PubChem)
PNC assembly inh = High Content Assay for Compounds that inhibit the Assembly of the Perinucleolar Compartment; AID 2417, 2010; 140,000 compounds, 3.1% hits; PC3M PTB-GFP, PNC prevalence imaging, 16 h; stronger effect = lower value; activity change (PNC), negative = inhibition, % at 10 µM;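 active = readout at or below -70, meaning at least 70% loss of cells showing the perinucleolar compartment, a nuclear body marking cancer cells; inconclusive = readout between -30 and a set limit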;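 note: plate controls were DMSO wells for no effect and camptothecin positive control wells for full effect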
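Read-out is percentage of cells bearing a perinucleolar compartment, from automated 20x imaging of fixed, Hoechst-stained PC3M PTB-GFP cells. Cells were seeded 4 h, then exposed 16 h to compound (23 nl of library stock) in duplicate plates.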
ALDH1A1 inh = qHTS Assay for Inhibitors of Aldehyde Dehydrogenase 1 (ALDH1A1) | Purified ALDH1A1, NADH fluorescence, propionaldehyde substrate | Potency, µM (series often up to 75.3 µM), without a hit: at the highest dose activity, negative = inhibition, hits mostly inhibitors | 220,000 compounds, 7.3% hits | AID 1030, 2008;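 note: potency is the fitted concentration of half-maximal effect; plate controls were no enzyme wells and a reference inhibitor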
Target sequence (P00352 whole entry, looked up): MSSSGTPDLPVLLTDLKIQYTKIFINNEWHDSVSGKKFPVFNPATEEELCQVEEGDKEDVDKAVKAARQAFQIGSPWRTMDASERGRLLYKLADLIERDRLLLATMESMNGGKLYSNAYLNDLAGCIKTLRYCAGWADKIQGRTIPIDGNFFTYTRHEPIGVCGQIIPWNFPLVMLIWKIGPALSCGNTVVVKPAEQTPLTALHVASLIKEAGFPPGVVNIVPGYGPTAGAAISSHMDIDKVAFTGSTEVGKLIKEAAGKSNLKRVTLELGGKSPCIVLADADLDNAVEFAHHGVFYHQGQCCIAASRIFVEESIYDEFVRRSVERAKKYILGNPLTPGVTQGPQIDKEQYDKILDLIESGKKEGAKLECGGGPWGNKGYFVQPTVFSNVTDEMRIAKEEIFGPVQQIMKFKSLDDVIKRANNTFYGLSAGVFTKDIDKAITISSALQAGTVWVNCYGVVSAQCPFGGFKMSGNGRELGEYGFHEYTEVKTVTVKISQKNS
IMPase Li inh = qHTS Assay for Identifying the Cell-Membrane Permeable IMPase Inhibitors: Potentiation with Lithium; 210,000 compounds, 0.35% hits; CHO-M1 cells, IP1 TR-FRET (IP-One), carbachol + lithium; Potency, µM (highest dose often 59.4 µM), without a hit: at the top dose activity, negative = IMPase inhibition, usual class: inhibitors; active = well fitted inhibition curve with a large enough effect; inconclusive = small, poorly fitted or top-dose-only effect; inactive = no such curve, though single readings can be large or run the other way;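 note: IP1 builds up when IMPase is blocked and the TR-FRET signal falls; potency is the fitted concentration of half-maximal effect; plate controls were basal vehicle for no effect and high inhibitor control for full effect; nearly all actives have a fitted effect of over 50% in size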
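Test compounds were applied to CHO-M1 cells previously cultured for 16–30 h at 2000 per well. A small lithium amount accompanied them; after 30 min at 37C, IP1 was quantified by TR-FRET.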
IMPase cell inh = qHTS Assay for Identifying the Cell-Membrane Permeable IMPase Inhibitors; inhibition (IP1 accumulation), % at 46.1 µM; CHO-M1 cells, IP1 accumulation, HTRF TR-FRET ratio; 120,000 tested, under 10 active; AID 901, 2007; active = well fitted curve in the direction sought with a large enough effect in the signal ratio, not every such curve was filed as active; inconclusive = small, poorly fitted or top-dose-only effect, or a change in a side signal; inactive = no such curve, though single readings can be large or run the other way; the % refers to the signal ratio;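 note: cells stimulated with carbachol in lithium chloride buffer; plate controls were DMSO basal wells for no effect and reference inhibitor wells for full effect; higher means more IMPase inhibition seen as more IP1 and lower FRET ratio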
Target sequence (P97697 whole entry, looked up): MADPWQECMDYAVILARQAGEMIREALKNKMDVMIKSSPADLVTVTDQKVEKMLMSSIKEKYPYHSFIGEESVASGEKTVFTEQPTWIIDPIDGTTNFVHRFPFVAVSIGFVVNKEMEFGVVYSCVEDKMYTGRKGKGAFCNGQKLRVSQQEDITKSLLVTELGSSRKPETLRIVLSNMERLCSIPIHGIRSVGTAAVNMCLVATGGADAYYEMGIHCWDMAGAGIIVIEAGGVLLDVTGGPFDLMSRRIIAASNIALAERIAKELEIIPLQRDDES
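Carbachol-driven Gq signalling in CHO-M1 cells (2000/well) generates IP1. Compounds that block IMPase raise IP1 and so reduce the FRET signal from Eu-anti-IP1 and d2-IP1 after a 10 min room-temperature lysis.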
HPGD inh = qHTS Assay for Inhibitors of HPGD (15-Hydroxyprostaglandin Dehydrogenase); 15-hydroxyprostaglandin dehydrogenase [NAD(+)] (Homo sapiens), P15428; purified HPGD, NADH fluorescence kinetic, PGE2 substrate; Potency, µM, without a hit: top-dose activity change, negative = inhibition, most hits filed as inhibitors; 150,000 compounds, 4.3% hits; AID 894, 2007; note: potency is the fitted concentration of half-maximal effect
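NADH formation kinetics: reaction with 30 uM PGE2 and 1 mM NAD+ (final), 20 nM enzyme, Tris-HCl pH 8 with Tween 20, after 15 min compound preincubation at room temperature. Fluorescence change, last versus first of five reads.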
* = called active by the depositor; u = inconclusive; x = no result shown; [ ] = remark or other dose. Sampled rows, rich in hits. Any-hit rate of the full collection: about 11%. Unless noted, calls come from the whole dose curve; as a rule, active = well fitted inhibition curve with a large enough effect (not every such curve was filed as active); inconclusive = small, poorly fitted or top-dose-only effect, or another doubt; inactive = no such curve, though single readings can be large or run the other way. Unless noted, % is set by controls: 0 for no effect and ±100 for the full control effect.

SMILES	PNC assembly inh	ALDH1A1 inh	IMPase Li inh	IMPase cell inh	HPGD inh
COc1ccc(NC(=S)NNC(=O)c2ccccc2OC(F)F)cc1	u	-3%	34%[38.3 µM]	1	-18%
Cn1nnnc1SCc1ccc(C(=O)Nc2ccccc2F)cc1	-4	u	-8%[38.3 µM]	14	16µM*
CCOC(=O)c1c(NC(=O)COC)sc2c1CCCC2	-84*	u	12%[38.3 µM]	-8	-15%
S=c1[nH]nc(C2CCCCC2)n1/N=C/c1ccco1	-11	u	12%	x	u
CCc1cc(-c2n[nH]c(=S)n2C(C)c2ccccc2)cs1 (stereo not given)	38	0.56µM*	30%[38.3 µM]	0	16µM*
O=C(CSc1nnnn1C1CCCC1)c1ccc2c(c1)OCCO2	25	3.2µM*	0%	5	-19%
CC(=O)c1cnc2n(c1=O)CCS2	x	9%	-5%	x	x
CCOc1cc(OCC)cc(C(=O)NC(=S)Nc2cccc(C(F)(F)F)c2)c1	22	3.5µM*	11%[38.3 µM]	5	-27%
O=C(COc1ccc2ccccc2c1)NNC(=O)Cc1ccccc1	2	2%	u	x	-6%
O=C(c1cc(-c2ccccn2)nc2c(Cl)cccc12)N1CCN(S(=O)(=O)c2ccccc2)CC1	49	16µM*	-5%	x	-16%
COc1ccc(C2c3ccc(O)cc3Oc3ncn4nc(-c5ccncc5)nc4c32)cc1OC (stereo not given)	x	3%	x	x	x
Cc1[nH][nH]c(=O)c1C(c1ccc(-c2ccc(C(=O)O)cc2)o1)c1c(C)[nH][nH]c1=O	x	u	31%	x	x
CCN(c1ccc(OCC(=O)OCC(=O)Nc2ccc(F)c(F)c2F)cc1)S(=O)(=O)c1ccccc1	-22	0%	-8%	x	-4%
COc1cccc2c1CCC1=CC(=O)CC[C@@]12C	x	u	20%	x	-8%
O=C(CC(Nc1cccc(Cl)c1Cl)C(=O)O)c1ccccc1 (stereo not given)	x	0.35µM*	13%	x	x
COc1ccccc1C(=O)NC(=S)Nc1ccc(N2CCOCC2)c(Cl)c1	x	11µM*	-3%	x	x
Cc1cccc(-c2nsc(SCC(=O)NCC3CCCO3)n2)c1 (stereo not given)	x	20µM*	1%	x	x
CCC(C)NC(=O)CSC1=Nc2ccccc2C2=NC(CC(=O)NCc3ccccc3)C(=O)N12 (stereo not given)	-100*	u	-6%	u	u
CCCn1c(-c2ccc(F)cc2)nc2c(N3CCN(CCC(=O)OCC)CC3)nc(C)nc21	x	5%	-7%	x	-14%
c1nc(NCCc2cnc[nH]2)c2[nH]cnc2n1	x	2%[13.5 µM]	-8%	x	-14%
Cc1ccc(-c2nc3ccccc3[nH]2)cc1NC(=S)NC(=O)c1ccccc1Br	34	28µM*	6%[38.3 µM]	-1	-15%
COc1ccc(N(CC(=O)Nc2ccc3c(c2)OCCO3)S(=O)(=O)c2cccnc2)cc1	u	14µM*	38%[38.3 µM]	-2	-18%
Cn1c(=O)c(Nc2ccc(O)cc2)c2c3c(cccc31)C(=O)c1ccccc1-2	-18	-2%	26%	x	25µM*
CCOc1ccc2ccccc2c1/C=N/n1cncn1	-6	u	37%[38.3 µM]	-5	32µM*
CCOc1ccc(-c2nn(-c3ccccc3)cc2/C=C2\SC(N)=NC2=O)cc1C	-22	3%	-28%[38.3 µM]	-21	16µM*
SMILES	PNC assembly inh	ALDH1A1 inh	IMPase Li inh	IMPase cell inh	HPGD inh
Clc1ncnc2scc(C3COc4ccccc4O3)c12 (stereo not given)	-17	18µM*	20%	-1	28µM*
COc1cccc(-c2nc(CS(=O)(=O)c3ccccc3)no2)c1	16	u	-4%	7	-16%
CS(=O)(=O)c1nc(-c2ccccc2)cc(C(F)(F)F)n1	-100*	9%	19%	10	u
CCN(CC)S(=O)(=O)c1ccc(N2CCOCC2)c(NC(=O)CNCCc2ccccc2)c1	x	11µM*	x	x	x
CCOc1ccccc1C(=O)Nc1c(NC)c2ccccc2oc1=O	x	x	x	-6	x
Cc1cccc(CNc2ncncc2-c2ccccc2C)c1	x	9%	-1%	x	x
COCCCNC(=O)c1ccc(C(=O)NCCCOC)cc1	15	20%	0%[38.3 µM]	4	-11%
O=C(NC1CCCC1)c1cnc2n(c1=O)CCS2	-26	u	20%[38.3 µM]	6	35µM*
N#C/C(=C\c1ccc([N+](=O)[O-])cc1)c1nc(C2CC2)cs1	21	-1%	14%	x	-5%
Cc1ccc(CC(=O)NCc2ccc3c(c2)OCO3)cc1	-2	-9%	-14%[38.3 µM]	9	-17%
OC1c2ccccc2-c2nc3ccccc3cc21 (stereo not given)	x	u	-12%	x	-25%
O=C(c1cccc(F)c1)N1CCC2(CC1)CN(c1cccc(-c3ccccc3)c1)C2	x	u	7%	x	u
c1ccc([C@H](CCN2CCCC2)c2ccccn2)cc1	x	22%[13.5 µM]	0%	x	-10%
COc1ccccc1N1CCN(C(=O)c2oc3ccc(Br)cc3c2C)CC1	-95*	9%	19%	x	-21%
Cc1ccc2cc(COC(=O)c3ccco3)c(=O)[nH]c2c1	7	u	13%[38.3 µM]	-1	-20%
CC1=NN(c2ccc([N+](=O)[O-])cc2)C(=O)/C1=C\N(C)C	14	u	2%	x	-9%
O=C(O)CSc1nc2c(c(=O)[nH]1)CCCC2	17	8%	x	0	x
CC(C)(C)CC(=O)NCc1ccc(F)cc1	-17	14%	-9%[38.3 µM]	7	22µM*
CCOC(=O)c1c(-c2cccc([N+](=O)[O-])c2)csc1NC(=O)CCCOc1ccccc1	7	u	x	8	x
CCn1c(SCC(=O)c2cccs2)nnc1-c1cccs1	41	u	x	4	x
Cc1cc(C)nc(NS(=O)(=O)c2ccc(NC(=O)c3ccco3)cc2)n1	-3	9%	-7%[38.3 µM]	-8	-5%
CC(C)OC(=O)c1cccc(C(=O)OCc2ccco2)n1	-10	8.9µM*	2%[38.3 µM]	-2	-7%
COc1cc(C)nc(N2CCCC(C(=O)Nc3cccc(Cl)c3C)C2)n1 (stereo not given)	-124*	7%	-3%[38.3 µM]	u	-11%
COc1cc(-c2nc3ncccn3c2Nc2ccc(C)cc2C)ccc1O	x	x	x	-19	x
CCCOc1ccc2ccccc2c1/C=N/n1cnnc1	-15	5%	17%[38.3 µM]	-4	-12%
Nc1nnc(SCCN2C(=O)c3ccccc3C2=O)s1	16	0%	19%[38.3 µM]	8	-8%
COc1cccc(C2(c3cccc(OC)c3)CC2C(=O)Nc2ccccc2Cl)c1 (stereo not given)	-82*	-7%	9%	6	-10%
